Measurements from article PMC7862700, “An all-to-all approach to the identification of sequence-specific readers for epigenetic DNA modifications on cytosine”.

Assays:
Assay in all cases: DAPPL (digital affinity profiling via proximity ligation, sequencing); 10 mM Tris-HCl pH 7.5, 50 mM NaCl, 1 mM DTT, 4% glycerol, room temperature, 30 min; GST-TFs on glutathione beads, 16-mer random dsDNA library, 0.1% formaldehyde crosslink after washing; high values mean tight binding
FEV = biological target: T1, FEV (Homo sapiens, UniProt Q99581 1-238); conditions: protein: recombinant; tags: N-terminal GST; dsDNA, one strand shown
T1 sequence: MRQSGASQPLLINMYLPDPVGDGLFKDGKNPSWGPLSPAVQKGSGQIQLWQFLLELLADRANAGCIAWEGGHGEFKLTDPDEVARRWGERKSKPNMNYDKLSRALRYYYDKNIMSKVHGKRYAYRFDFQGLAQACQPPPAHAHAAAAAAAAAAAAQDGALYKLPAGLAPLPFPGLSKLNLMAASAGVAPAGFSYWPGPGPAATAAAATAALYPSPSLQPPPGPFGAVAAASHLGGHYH
Method in brief: (§1)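 Binding signal is each hexamer's read frequency for a factor divided by its frequency in the tag-only sample. The factors were GST-fused human transcription factors from yeast, captured on glutathione beads, DNA-barcoded and pooled with that sample. Pools were incubated with 200 nmole of a random double-stranded 16-mer DNA library in Tris/NaCl/DTT/glycerol buffer at room temperature for 30 min, then washed, crosslinked with 0.1% formaldehyde, proximity-ligated with BsaI/T4 ligase (1 h, 37 °C), PCR-amplified and sequenced on an Illumina NextSeq500.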

ETV5 = ETV5 (Homo sapiens, UniProt P41161 1-510); conditions: protein: recombinant; tags: N-terminal GST; dsDNA, one strand shown
Sequence of ETV5 (P41161 whole entry): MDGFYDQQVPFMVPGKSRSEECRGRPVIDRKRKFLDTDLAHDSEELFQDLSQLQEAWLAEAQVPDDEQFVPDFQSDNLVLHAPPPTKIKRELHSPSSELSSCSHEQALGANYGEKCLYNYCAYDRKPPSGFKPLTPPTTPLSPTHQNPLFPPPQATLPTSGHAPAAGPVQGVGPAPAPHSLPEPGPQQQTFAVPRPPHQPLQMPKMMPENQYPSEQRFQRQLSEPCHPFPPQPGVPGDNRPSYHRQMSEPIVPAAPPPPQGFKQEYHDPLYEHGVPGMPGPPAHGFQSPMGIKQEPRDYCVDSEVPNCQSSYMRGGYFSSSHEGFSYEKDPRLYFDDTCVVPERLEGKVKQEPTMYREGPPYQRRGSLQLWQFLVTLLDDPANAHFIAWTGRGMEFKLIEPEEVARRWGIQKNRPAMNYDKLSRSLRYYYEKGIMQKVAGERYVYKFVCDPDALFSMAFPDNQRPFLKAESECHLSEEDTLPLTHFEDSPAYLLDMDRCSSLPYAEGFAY
Method in brief: as §1

HSF1 = HSF1 (Homo sapiens, UniProt Q00613 1-529); conditions: protein: recombinant; tags: N-terminal GST; chain copies: 3; dsDNA, one strand shown
Sequence of HSF1 (Q00613 whole entry): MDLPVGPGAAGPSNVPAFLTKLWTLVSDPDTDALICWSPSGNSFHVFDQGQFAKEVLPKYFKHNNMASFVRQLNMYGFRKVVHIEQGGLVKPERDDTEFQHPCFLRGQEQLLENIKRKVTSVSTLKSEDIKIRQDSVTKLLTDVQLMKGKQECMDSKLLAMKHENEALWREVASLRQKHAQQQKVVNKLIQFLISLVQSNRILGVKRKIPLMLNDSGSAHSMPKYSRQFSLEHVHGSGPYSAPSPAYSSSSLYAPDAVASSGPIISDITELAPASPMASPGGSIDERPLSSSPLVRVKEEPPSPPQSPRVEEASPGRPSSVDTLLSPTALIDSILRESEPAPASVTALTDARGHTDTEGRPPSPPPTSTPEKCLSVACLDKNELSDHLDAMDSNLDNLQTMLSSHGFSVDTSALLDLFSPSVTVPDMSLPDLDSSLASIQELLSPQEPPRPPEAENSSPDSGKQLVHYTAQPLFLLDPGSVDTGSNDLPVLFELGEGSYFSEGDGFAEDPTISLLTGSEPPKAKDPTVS
Method in brief: as §1

SPIC = biological target: T2, SPIC (Homo sapiens, UniProt Q8N5J4 1-248); conditions: protein: recombinant; tags: N-terminal GST; dsDNA, one strand shown
T2 sequence: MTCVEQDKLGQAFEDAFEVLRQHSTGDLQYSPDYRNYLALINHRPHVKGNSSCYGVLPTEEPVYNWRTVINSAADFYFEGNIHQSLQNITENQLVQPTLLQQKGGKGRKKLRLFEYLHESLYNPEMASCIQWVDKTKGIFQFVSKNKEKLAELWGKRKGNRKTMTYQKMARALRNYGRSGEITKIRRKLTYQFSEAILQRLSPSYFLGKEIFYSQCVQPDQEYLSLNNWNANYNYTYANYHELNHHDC
Method in brief: as §1

ELF4 = ELF4 (Homo sapiens, UniProt Q99607 1-663); conditions: protein: recombinant; tags: N-terminal GST; dsDNA, one strand shown
Sequence of ELF4 (Q99607 whole entry): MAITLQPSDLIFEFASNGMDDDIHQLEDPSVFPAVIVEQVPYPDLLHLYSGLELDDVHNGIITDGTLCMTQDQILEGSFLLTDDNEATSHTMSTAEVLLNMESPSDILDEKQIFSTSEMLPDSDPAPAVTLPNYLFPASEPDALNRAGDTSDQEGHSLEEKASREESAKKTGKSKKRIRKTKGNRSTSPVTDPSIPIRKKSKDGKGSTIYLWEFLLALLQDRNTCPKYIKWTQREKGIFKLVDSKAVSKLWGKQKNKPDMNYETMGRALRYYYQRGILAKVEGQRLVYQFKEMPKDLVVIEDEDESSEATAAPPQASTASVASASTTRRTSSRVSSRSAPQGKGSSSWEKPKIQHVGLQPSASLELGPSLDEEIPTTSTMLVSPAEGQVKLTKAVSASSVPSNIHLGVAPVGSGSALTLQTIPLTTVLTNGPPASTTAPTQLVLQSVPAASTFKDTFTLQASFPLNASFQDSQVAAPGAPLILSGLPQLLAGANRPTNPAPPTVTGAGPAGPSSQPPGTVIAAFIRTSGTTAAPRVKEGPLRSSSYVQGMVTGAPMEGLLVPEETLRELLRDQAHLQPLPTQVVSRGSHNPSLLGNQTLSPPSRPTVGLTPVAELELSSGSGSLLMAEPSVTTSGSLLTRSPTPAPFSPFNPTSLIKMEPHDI
Method in brief: as §1

ELK4 = biological target: T3, ELK4 (Homo sapiens, UniProt P28324-2 1-405); conditions: protein: recombinant; tags: N-terminal GST; dsDNA, one strand shown
T3 sequence: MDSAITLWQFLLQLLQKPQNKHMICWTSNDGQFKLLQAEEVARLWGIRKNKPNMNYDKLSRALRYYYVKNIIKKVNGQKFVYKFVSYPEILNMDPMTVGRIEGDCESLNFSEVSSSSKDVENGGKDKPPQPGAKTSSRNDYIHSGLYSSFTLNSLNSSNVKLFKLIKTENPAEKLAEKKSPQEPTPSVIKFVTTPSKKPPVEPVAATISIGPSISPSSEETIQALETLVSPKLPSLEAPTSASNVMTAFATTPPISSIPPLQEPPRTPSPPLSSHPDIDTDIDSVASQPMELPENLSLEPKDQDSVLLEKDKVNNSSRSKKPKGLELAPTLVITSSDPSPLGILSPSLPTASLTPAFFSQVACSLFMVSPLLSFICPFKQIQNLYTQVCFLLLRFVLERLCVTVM
Method in brief: as §1

ETV2 = biological target: T4, ETV2 (Homo sapiens, UniProt O00321 1-342); conditions: protein: recombinant; tags: N-terminal GST; dsDNA, one strand shown
T4 sequence: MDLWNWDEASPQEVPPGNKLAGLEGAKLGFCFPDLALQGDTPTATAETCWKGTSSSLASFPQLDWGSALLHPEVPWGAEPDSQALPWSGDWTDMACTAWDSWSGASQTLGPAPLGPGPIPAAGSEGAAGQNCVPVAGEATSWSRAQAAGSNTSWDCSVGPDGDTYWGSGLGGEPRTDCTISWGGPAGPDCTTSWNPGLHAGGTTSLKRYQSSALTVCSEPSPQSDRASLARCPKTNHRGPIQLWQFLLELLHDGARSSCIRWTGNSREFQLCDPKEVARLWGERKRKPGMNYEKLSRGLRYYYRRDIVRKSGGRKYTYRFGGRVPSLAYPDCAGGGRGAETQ
Method in brief: as §1

ELF3 = biological target: T5, ELF3 (Homo sapiens, UniProt P78545 1-371); conditions: protein: recombinant; tags: N-terminal GST; dsDNA, one strand shown
T5 sequence: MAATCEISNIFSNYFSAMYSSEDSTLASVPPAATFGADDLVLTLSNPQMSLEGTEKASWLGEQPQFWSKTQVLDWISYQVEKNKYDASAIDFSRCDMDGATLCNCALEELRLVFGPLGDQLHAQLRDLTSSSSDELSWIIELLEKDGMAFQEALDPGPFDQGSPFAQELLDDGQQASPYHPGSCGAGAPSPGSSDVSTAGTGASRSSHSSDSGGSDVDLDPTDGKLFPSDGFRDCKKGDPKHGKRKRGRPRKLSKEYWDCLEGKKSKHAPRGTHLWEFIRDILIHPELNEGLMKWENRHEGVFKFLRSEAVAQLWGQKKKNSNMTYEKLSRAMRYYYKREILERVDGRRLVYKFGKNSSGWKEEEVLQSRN
Method in brief: as §1

CRX = CRX (Homo sapiens, UniProt O43186 1-299); conditions: protein: recombinant; tags: N-terminal GST; dsDNA, one strand shown
Sequence of CRX (O43186 whole entry): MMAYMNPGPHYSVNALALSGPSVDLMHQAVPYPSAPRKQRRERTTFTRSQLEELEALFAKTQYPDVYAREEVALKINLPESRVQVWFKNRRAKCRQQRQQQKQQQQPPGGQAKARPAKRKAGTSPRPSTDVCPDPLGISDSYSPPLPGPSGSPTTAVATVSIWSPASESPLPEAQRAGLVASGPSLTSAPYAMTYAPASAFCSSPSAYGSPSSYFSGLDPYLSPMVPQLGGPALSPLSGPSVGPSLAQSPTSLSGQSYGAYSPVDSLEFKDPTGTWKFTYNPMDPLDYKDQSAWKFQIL
Method in brief: as §1

ETV1 = ETV1 (Homo sapiens, UniProt P50549 1-477); conditions: protein: recombinant; tags: N-terminal GST; dsDNA, one strand shown
Sequence of ETV1 (P50549 whole entry): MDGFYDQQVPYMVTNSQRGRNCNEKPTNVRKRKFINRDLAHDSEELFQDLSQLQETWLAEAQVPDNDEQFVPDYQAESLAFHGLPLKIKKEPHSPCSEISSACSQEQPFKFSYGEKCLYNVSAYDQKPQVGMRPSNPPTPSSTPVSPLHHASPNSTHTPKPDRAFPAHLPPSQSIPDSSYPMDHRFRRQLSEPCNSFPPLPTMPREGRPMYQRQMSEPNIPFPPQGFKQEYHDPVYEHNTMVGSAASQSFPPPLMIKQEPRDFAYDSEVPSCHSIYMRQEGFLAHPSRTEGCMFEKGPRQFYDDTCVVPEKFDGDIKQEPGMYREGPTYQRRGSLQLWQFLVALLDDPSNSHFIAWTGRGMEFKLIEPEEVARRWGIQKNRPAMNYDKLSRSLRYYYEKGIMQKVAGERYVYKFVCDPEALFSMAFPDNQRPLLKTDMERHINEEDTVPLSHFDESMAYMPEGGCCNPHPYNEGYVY
Method in brief: as §1

ERF = biological target: T6, ERF (Homo sapiens, UniProt P50548 1-548); conditions: protein: recombinant; tags: N-terminal GST; dsDNA, one strand shown
T6 sequence: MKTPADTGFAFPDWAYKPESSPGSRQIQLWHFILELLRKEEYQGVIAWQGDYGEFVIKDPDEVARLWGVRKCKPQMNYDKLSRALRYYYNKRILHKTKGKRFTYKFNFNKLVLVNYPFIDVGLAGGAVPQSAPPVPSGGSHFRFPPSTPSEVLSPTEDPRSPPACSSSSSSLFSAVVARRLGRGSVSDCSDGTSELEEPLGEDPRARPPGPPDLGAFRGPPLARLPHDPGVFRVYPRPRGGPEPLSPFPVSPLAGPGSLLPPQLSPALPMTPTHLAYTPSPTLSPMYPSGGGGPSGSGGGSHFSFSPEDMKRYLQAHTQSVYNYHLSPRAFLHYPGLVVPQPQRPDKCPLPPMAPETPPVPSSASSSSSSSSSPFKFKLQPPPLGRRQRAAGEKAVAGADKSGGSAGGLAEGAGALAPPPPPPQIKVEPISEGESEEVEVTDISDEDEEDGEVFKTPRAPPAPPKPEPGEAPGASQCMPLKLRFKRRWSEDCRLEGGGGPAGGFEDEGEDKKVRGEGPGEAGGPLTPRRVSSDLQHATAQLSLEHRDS
Method in brief: as §1

ETV3L = biological target: T7, ETV3L (Homo sapiens, UniProt Q6ZN32 1-361); conditions: protein: recombinant; tags: N-terminal GST; dsDNA, one strand shown
T7 sequence: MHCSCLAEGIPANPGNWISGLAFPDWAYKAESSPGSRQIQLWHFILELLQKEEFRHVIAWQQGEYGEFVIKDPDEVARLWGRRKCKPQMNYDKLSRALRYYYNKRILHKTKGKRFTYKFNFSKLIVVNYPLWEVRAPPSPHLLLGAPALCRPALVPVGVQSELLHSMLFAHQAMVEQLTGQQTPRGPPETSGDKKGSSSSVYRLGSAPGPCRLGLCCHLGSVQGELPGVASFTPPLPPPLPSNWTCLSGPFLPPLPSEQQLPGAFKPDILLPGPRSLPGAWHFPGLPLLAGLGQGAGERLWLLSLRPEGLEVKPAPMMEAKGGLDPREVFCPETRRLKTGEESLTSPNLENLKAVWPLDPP
Method in brief: as §1

ETS2 = biological target: T8, ETS2 (Homo sapiens, UniProt P15036 1-469); conditions: protein: recombinant; tags: N-terminal GST; dsDNA, one strand shown
T8 sequence: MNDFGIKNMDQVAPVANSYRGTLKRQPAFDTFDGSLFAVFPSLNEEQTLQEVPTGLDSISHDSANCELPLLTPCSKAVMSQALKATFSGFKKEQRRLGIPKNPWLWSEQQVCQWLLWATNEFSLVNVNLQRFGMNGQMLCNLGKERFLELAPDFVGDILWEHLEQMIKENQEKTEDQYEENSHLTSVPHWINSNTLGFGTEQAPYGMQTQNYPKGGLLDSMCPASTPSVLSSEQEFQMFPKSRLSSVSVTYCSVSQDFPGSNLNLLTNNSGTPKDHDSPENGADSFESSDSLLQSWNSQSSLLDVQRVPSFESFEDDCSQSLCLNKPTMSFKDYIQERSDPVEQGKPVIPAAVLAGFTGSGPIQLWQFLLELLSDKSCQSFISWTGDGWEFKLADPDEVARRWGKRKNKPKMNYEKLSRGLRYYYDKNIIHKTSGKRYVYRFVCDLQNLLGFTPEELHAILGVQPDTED
Method in brief: as §1

SPDEF = biological target: T9, SPDEF (Homo sapiens, UniProt O95238 1-335); conditions: protein: recombinant; tags: N-terminal GST; dsDNA, one strand shown
T9 sequence: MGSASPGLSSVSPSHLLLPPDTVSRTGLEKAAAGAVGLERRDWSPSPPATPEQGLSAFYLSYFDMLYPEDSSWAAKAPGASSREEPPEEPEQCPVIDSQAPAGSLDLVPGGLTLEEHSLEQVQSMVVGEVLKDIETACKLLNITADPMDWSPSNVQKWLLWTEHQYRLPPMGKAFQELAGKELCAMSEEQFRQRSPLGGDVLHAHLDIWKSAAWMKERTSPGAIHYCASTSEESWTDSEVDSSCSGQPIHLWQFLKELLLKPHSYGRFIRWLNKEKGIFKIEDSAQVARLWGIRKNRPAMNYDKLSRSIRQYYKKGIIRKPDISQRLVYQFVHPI
Method in brief: as §1

ETV7 = biological target: T10, ETV7 (Homo sapiens, UniProt Q9Y603 1-341); conditions: protein: recombinant; tags: N-terminal GST; dsDNA, one strand shown
T10 sequence: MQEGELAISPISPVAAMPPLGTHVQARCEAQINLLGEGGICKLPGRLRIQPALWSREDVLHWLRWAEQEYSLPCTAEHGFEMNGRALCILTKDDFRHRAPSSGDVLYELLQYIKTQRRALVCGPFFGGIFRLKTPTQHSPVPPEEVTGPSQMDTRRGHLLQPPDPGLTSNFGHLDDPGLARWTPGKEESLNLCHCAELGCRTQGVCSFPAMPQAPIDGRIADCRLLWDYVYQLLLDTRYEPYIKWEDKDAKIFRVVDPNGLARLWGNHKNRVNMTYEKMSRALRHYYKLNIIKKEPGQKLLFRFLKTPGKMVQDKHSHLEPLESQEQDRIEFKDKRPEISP
Method in brief: as §1

ELF5 = biological target: T11, ELF5 (Homo sapiens, UniProt Q9UKW6-2 1-255); conditions: protein: recombinant; tags: N-terminal GST; dsDNA, one strand shown
T11 sequence: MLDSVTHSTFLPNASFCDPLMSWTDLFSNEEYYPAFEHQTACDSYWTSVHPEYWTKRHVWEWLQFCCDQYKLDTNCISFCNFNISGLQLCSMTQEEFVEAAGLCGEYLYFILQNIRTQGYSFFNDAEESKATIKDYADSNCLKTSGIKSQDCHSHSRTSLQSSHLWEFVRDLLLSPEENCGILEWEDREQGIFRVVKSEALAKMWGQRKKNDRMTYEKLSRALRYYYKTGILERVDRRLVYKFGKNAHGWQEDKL
Method in brief: as §1

ETV3 = biological target: T12, ETV3 (Homo sapiens, UniProt P41162-2 1-143); conditions: protein: recombinant; tags: N-terminal GST; dsDNA, one strand shown
T12 sequence: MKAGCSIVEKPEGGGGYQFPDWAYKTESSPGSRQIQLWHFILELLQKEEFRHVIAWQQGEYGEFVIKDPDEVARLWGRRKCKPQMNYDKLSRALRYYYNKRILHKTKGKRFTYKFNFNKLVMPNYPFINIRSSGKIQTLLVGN
Method in brief: as §1

ETV6 = ETV6 (Homo sapiens, UniProt P41212 1-452); conditions: protein: recombinant; tags: N-terminal GST; dsDNA, one strand shown
Sequence of ETV6 (P41212 whole entry): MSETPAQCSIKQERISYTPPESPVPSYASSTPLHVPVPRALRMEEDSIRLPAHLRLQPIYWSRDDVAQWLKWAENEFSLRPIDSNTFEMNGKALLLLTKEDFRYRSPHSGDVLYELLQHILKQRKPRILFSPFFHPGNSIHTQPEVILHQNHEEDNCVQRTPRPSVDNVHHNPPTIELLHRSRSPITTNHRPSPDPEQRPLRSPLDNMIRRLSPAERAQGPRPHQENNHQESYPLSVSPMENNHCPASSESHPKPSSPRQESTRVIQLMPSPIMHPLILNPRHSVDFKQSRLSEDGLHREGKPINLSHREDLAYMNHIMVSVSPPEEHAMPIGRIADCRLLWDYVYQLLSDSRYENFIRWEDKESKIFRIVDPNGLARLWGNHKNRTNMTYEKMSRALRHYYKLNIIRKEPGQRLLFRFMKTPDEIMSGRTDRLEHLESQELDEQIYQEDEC
Method in brief: as §1

Sequence: CTCTGG
- binding signal (FEV): 1.33 fold enrichment (6-mer frequency, TF over GST control)
- binding signal (ETV5): 1.32 fold enrichment (6-mer frequency, TF over GST control)
- binding signal (HSF1): 1.81 fold enrichment (6-mer frequency, TF over GST control)
- binding signal (SPIC): 1.25 fold enrichment (6-mer frequency, TF over GST control)
- binding signal (ELF4): 1.36 fold enrichment (6-mer frequency, TF over GST control)
- binding signal (ELK4): 1.23 fold enrichment (6-mer frequency, TF over GST control)
- binding signal (ETV2): 1.09 fold enrichment (6-mer frequency, TF over GST control)
- binding signal (ELF3): 1.37 fold enrichment (6-mer frequency, TF over GST control)
- binding signal (CRX): 1.35 fold enrichment (6-mer frequency, TF over GST control)
- binding signal (ETV1): 1.22 fold enrichment (6-mer frequency, TF over GST control)
- binding signal (ERF): 1.36 fold enrichment (6-mer frequency, TF over GST control)
- binding signal (ETV3L): 1.45 fold enrichment (6-mer frequency, TF over GST control)
- binding signal (ETS2): 1.19 fold enrichment (6-mer frequency, TF over GST control)
- binding signal (SPDEF): 1.19 fold enrichment (6-mer frequency, TF over GST control)
- binding signal (ETV7): 1.33 fold enrichment (6-mer frequency, TF over GST control)
- binding signal (ELF5): 1.21 fold enrichment (6-mer frequency, TF over GST control)
- binding signal (ETV3): 1.31 fold enrichment (6-mer frequency, TF over GST control)
- binding signal (ETV6): 1.39 fold enrichment (6-mer frequency, TF over GST control)
